# Test results reported in PubChem BioAssay (NCI).
# The panel holds about 83,000 compounds, 20% with a hit somewhere; the sample as a whole holds those more often.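 96-well plates, one dose, 48 hours. Percent growth reported; active if below 10.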 Values without a mark were called inactive. The source made the active and inactive calls.
# How the values were obtained:
# Assay in all cases: NCI-60 one-dose screen, 48 h (100 = growth as untreated, 0 = no growth, -100 = all killed)
# Details in all cases: 10 µM unless noted
# T-47D breast = system: T-47D breast
# MDA-MB-435 melanoma = system: MDA-MB-435 melanoma
# SW-620 colon = system: SW-620 colon
# MCF7 breast = system: MCF7 breast
# HCT-116 colon = system: HCT-116 colon
# HCC-2998 colon = system: HCC-2998 colon
# KM12 colon = system: KM12 colon
# BT-549 breast = system: BT-549 breast
SMILES,growth (T-47D breast),growth (MDA-MB-435 melanoma),growth (SW-620 colon),growth (MCF7 breast),growth (HCT-116 colon),growth (HCC-2998 colon) [%],growth (KM12 colon),growth (BT-549 breast) [%]
COc1ccc([N+](=O)[O-])c(S(=O)(=O)c2ccc(Cl)cc2)n1,65.2%,40.9%,14.4%,18.1%,20.9%,104,97.7%,
COc1cccc(-c2nc3cc(NC(=O)c4ccc(Cl)c(C#N)c4)ccc3o2)c1,-20.4% (active),-73.3% (active),46.9%,8% (active),-92.2% (active),29.6,-51.8% (active),
COc1ccc2c(c1)CC[C@@H]1[C@@H]2CC[C@]2(C)[C@@H](O)C(=O)C[C@@H]12,106%,102%,,129%,99.7%,,110%,103
O=C(Nc1nn2c(-c3cc(C(F)(F)F)cc(C(F)(F)F)c3)nnc2s1)C1CCCC1,11.6%,12.5%,15.5%,6.67% (active),-29.7% (active),,11.1%,
Nc1nc2c(nnn2Cc2ccc(Cl)c(Cl)c2)c(=O)[nH]1,84.3%,,99.9%,93.7%,104%,116,90.2%,99.4
O=C1NC(=O)/C(=C\c2ccco2)S1,95.4%,,100%,104%,108%,116,103%,104
CCOC(=O)N1CCC(N=C2CSc3nnc(-c4cc(C(F)(F)F)cc(C(F)(F)F)c4)n3N2)CC1,34%,24.9%,36.2%,13.6%,-10.9% (active),,34.5%,
COc1ccc(NC(=O)c2ccc(-c3ccccc3)cc2)c(C(N)=O)c1,88.6%,98.5%,110%,96.6%,106%,102,99.2%,
Oc1c(N=Nc2nn[nH]n2)ccc2ccccc12,97.7%,67.7%,,73.7%,76.5%,103,80.1%,83.2
COc1cccc(C=Nc2cc(C(C)C)c(O)cc2C)c1O,51.7%,,,92.5%,99.1%,115,109%,101
O=c1sc2ncnc3ncn1c32,34.5%,29.5%,73.1%,22.4%,50.9%,79.5,70%,
CC(=O)c1nn(-c2ccccc2)c(=Nc2ccccc2)cc1C,88.2%,112%,,93.4%,98.2%,100,99%,99
CN(C)CCCNc1nn2c(=O)c3ccccc3nc2c2ccccc12,92.5%,74.7%,,26.7%,25.2%,70.6,66.1%,75.6
NS(=O)(=O)c1ccc(N2CC(c3nc4ccccc4[nH]3)CC2=O)cc1 (stereo unspecified),88.8%,104%,104%,94.9%,104%,99.1,97.6%,
COc1ccc(-c2nnc3c4[nH]cnc4ncn23)c(OC)c1,28.5%,13.2%,23.2%,7.19% (active),14.8%,26.3,22.5%,
FC(F)(F)c1cc(-c2nnc3n2N=C(N2CCCC2)CS3)cc(C(F)(F)F)c1,64%,96.8%,95.9%,95.3%,42.5%,,89.2%,

SMILES,growth (T-47D breast),growth (MDA-MB-435 melanoma),growth (SW-620 colon),growth (MCF7 breast),growth (HCT-116 colon),growth (HCC-2998 colon) [%],growth (KM12 colon),growth (BT-549 breast) [%]
COc1ccc(NC(=O)c2ccccc2-c2ccccc2)c(C(N)=O)c1,34%,-22.6% (active),24.7%,25.5%,27%,76.7,19.2%,
O=C(/C=C/c1ccc(C(F)(F)F)cc1)c1ccc(Nc2nc(NCCO)nc(NCCO)n2)cc1,37.2%,92.8%,,13.1%,-25.4% (active),97.4,19%,21.3
NC(=O)c1cc(Cl)ccc1NC(=O)c1ccccc1-c1ccccc1,26.9%,-63.7% (active),,25.4%,23.2%,49.3,16.9%,
COc1ccc(-n2cnc3cc(C(=O)N4CCCCC4)ccc32)cc1,91%,102%,,103%,98.3%,104,107%,
Fc1ccc(-c2nn3c(-c4cc(C(F)(F)F)cc(C(F)(F)F)c4)nnc3s2)cc1,51.8%,76.3%,65.8%,68.7%,-17.3% (active),,77.5%,
CCCCCCCSc1ncnc2[nH]ncc12,51.9%,,61.9%,81.7%,62.7%,119,83.2%,88.4
CCOC(=O)C1C(=O)NC(C(=O)OCC)(C(=O)OCC)C1CC (stereo unspecified),109%,115%,,104%,110%,108,112%,112
C/C(=C\CCc1ccsc1)CC/C=C(\C)CCCN1CCSCC1,70.1%,85.9%,,90.9%,77.7%,96.4,84.3%,97.1
CNNc1ncnc2c1cnn2-c1ccc(S(N)(=O)=O)cc1,98.2%,114%,,104%,100%,99.3,91.9%,109
O=C(c1ccc(Cl)cc1)c1ccc(Cl)cc1,101%,107%,103%,104%,110%,96.7,110%,
C1=C(Cc2ccccc2)n2cnc3ncnc(c32)S1,29.6%,26.5%,69%,20.3%,57.1%,70.2,69.6%,
COc1ccc(-c2cc(-c3cccnc3)nc3sc(C(=O)Nc4ccccc4)c(N)c23)cc1OC,55.8%,76.1%,85.5%,65.4%,50.5%,80.3,61.3%,
COc1cc(/C=C/c2cc(/C=C/c3ccc(O)c(OC)c3)n(C(=O)c3ccc(Cl)cc3)n2)ccc1O,11.2%,-45.2% (active),16.4%,20.1%,0.953% (active),52,10.8%,
COc1ccc(-c2cc(-c3cccnc3)nc(S(=O)(=O)CC(=O)Nc3ccc(C)cc3)c2C#N)cc1OC,64%,98.6%,98.3%,88.4%,85.8%,91.9,95.9%,
Cc1cc(C)cc(S(=O)(=O)n2ccc(-c3ccc4c(c3)CCC(C)(C)O4)n2)c1,58.2%,93.8%,88.3%,81.5%,77.8%,88.2,82.7%,
O=Nc1c2cccnc2n2nnc3ccc(Cl)cc3c12,12.1%,70.4%,-67.3% (active),-10.6% (active),0.54% (active),93.1,25.2%,
